Laboratory results published in PubChem BioAssay AID1159580 (chemical genetic matrix, 2015).
Where “and” joins values, the source holds several entries; their conditions need not be identical. Equal entries are not always repeated. In all, about 5,500 compounds went through this assay and about 2,000 (36%) were called active. Not shown: some 18% with an inconclusive outcome. Cut-off read from the data, not from the text of the source: active = normalized growth mostly below about 0.91 (no sharp cut-off); inconclusive = no clear call, values can overlap the other calls; inactive = mostly above about 0.92. The list shows a part of the results.

Experiment: chemical genetic growth profiling, strain panel (AID 1159580);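 note: tested at 20 µM; growth read once vehicle control cultures reached saturation at 30 °C; 1 = growth at the plate median or of vehicle wells; lower values mean less growth of the strain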
Conditions: growth OD

Measured: normalized growth

COc1ccc(-c2coc3cc(O)cc(O)c3c2=O)cc1
active: S. cerevisiae deletion strains, locus YAL013W, strain DEP1, stronger effect = lower value 0.497 | S. cerevisiae deletion strains, locus YBR229C, strain ROT2, stronger effect = lower value 0.77 | S. cerevisiae deletion strains, locus YCL029C, strain bik1, stronger effect = lower value 0.496 | S. cerevisiae deletion strains, locus YDL035C, strain GPR1, stronger effect = lower value 0.241 | S. cerevisiae deletion strains, locus YDL074C, strain BRE1, stronger effect = lower value 0.261 | S. cerevisiae deletion strains, locus YDL101C, strain DUN1, stronger effect = lower value 0.358 | S. cerevisiae deletion strains, locus YDL134C, strain PPH21, stronger effect = lower value 0.295 | S. cerevisiae deletion strains, locus YDL185W, strain tfp1, stronger effect = lower value 0.899 | S. cerevisiae deletion strains, locus YDL192W, strain arf1, stronger effect = lower value 0.28 | S. cerevisiae deletion strains, locus YDR101C, strain arx1, stronger effect = lower value 0.504 | S. cerevisiae deletion strains, locus YDR150W, strain NUM1, stronger effect = lower value 0.323 | S. cerevisiae deletion strains, locus YDR162C, strain NBP2, stronger effect = lower value 0.12 | S. cerevisiae deletion strains, locus YDR318W, strain mcm21, stronger effect = lower value 0.265 | S. cerevisiae deletion strains, locus YDR388W, stronger effect = lower value 0.286 | S. cerevisiae deletion strains, locus YDR502C, strain sam2, stronger effect = lower value 0.287 | S. cerevisiae deletion strains, locus YEL061C, strain CIN8, stronger effect = lower value 0.206 | S. cerevisiae deletion strains, locus YER110C, stronger effect = lower value 0.539 | S. cerevisiae deletion strains, locus YER155C, strain BEM2, stronger effect = lower value 0.199 | S. cerevisiae deletion strains, locus YER167W, strain BCK2, stronger effect = lower value 0.178 | S. cerevisiae deletion strains, locus YGL078C, strain dbp3, stronger effect = lower value 0.649 | S. cerevisiae deletion strains, locus YGL086W, strain mad1, stronger effect = lower value 0.258 | S. cerevisiae deletion strains, locus YGL248W, strain PDE1, stronger effect = lower value 0.286 | S. cerevisiae deletion strains, locus YGR078C, strain PAC10, stronger effect = lower value 0.227 | S. cerevisiae deletion strains, locus YGR135W, strain pre9, stronger effect = lower value 0.314 | S. cerevisiae deletion strains, locus YGR229C, strain SMI1, stronger effect = lower value 0.196 | S. cerevisiae deletion strains, locus YGR252W, strain gcn5, stronger effect = lower value 0.507 | S. cerevisiae deletion strains, locus YHR030C, strain SLT2, stronger effect = lower value 0.248 and 0.299 | S. cerevisiae deletion strains, locus YHR079C, strain IRE1 (second series), stronger effect = lower value 0.526 | S. cerevisiae deletion strains, locus YHR079C, strain IRE1, stronger effect = lower value 0.293 | S. cerevisiae deletion strains, locus YHR094C, strain hxt1, stronger effect = lower value 0.627 | S. cerevisiae deletion strains, locus YHR129C, strain ARP1, stronger effect = lower value 0.363 | S. cerevisiae deletion strains, locus YHR200W, strain rpn10, stronger effect = lower value 0.513 | S. cerevisiae deletion strains, locus YIL066C, strain RNR3, stronger effect = lower value 0.361 | S. cerevisiae deletion strains, locus YIL073C, strain SPO22, stronger effect = lower value 0.532 | S. cerevisiae deletion strains, locus YIL125W, strain kgd1, stronger effect = lower value 0.697 | S. cerevisiae deletion strains, locus YIR030C, strain dcg1, stronger effect = lower value 0.465 | S. cerevisiae deletion strains, locus YJL095W, strain BCK1, stronger effect = lower value 0.172 and 0.287 | S. cerevisiae deletion strains, locus YJL134W, strain LCB3, stronger effect = lower value 0.7 | S. cerevisiae deletion strains, locus YJL168C, strain set2, stronger effect = lower value 0.888 | S. cerevisiae deletion strains, locus YJL187C, strain SWE1 (second series), stronger effect = lower value 0.353 | S. cerevisiae deletion strains, locus YJR043C, strain POL32, stronger effect = lower value 0.374 | S. cerevisiae deletion strains, locus YJR066W, strain TOR1, stronger effect = lower value 0.16 | S. cerevisiae deletion strains, locus YJR075W, strain HOC1, stronger effect = lower value 0.179 | S. cerevisiae deletion strains, locus YKL009W, strain mrt4, stronger effect = lower value 0.484 | S. cerevisiae deletion strains, locus YKL085W, strain MDH1 (second series), stronger effect = lower value 0.604 | S. cerevisiae deletion strains, locus YKL085W, strain MDH1, stronger effect = lower value 0.604 | S. cerevisiae deletion strains, locus YKL190W, strain CNB1, stronger effect = lower value 0.223 | S. cerevisiae deletion strains, locus YKR001C, strain vps1, stronger effect = lower value 0.189 | S. cerevisiae deletion strains, locus YLR039C, strain RIC1, stronger effect = lower value 0.241 | S. cerevisiae deletion strains, locus YLR058C, strain SHM2, stronger effect = lower value 0.365 | S. cerevisiae deletion strains, locus YLR102C, strain apc9, stronger effect = lower value 0.625 | S. cerevisiae deletion strains, locus YLR113W, strain HOG1, stronger effect = lower value 0.332 | S. cerevisiae deletion strains, locus YLR262C, strain YPT6, stronger effect = lower value 0.181 | S. cerevisiae deletion strains, locus YLR268W, strain sec22, stronger effect = lower value 0.211 | S. cerevisiae deletion strains, locus YLR330W, strain CHS5, stronger effect = lower value 0.356 | S. cerevisiae deletion strains, locus YLR342W, strain FKS1 (second series), stronger effect = lower value 0.289 | S. cerevisiae deletion strains, locus YLR371W, strain rom2, stronger effect = lower value 0.493 | S. cerevisiae deletion strains, locus YLR418C, strain cdc73, stronger effect = lower value 0.192 | S. cerevisiae deletion strains, locus YML016C, strain PPZ1, stronger effect = lower value 0.444 | S. cerevisiae deletion strains, locus YML032C, strain rad52, stronger effect = lower value 0.449 | S. cerevisiae deletion strains, locus YML124C, strain tub3, stronger effect = lower value 0.449 | S. cerevisiae deletion strains, locus YMR078C, strain ctf18, stronger effect = lower value 0.407 | S. cerevisiae deletion strains, locus YMR223W, strain ubp8, stronger effect = lower value 0.297 | S. cerevisiae deletion strains, locus YMR263W, strain SAP30, stronger effect = lower value 0.424 | S. cerevisiae deletion strains, locus YMR307W, strain GAS1, stronger effect = lower value 0.148 | S. cerevisiae deletion strains, locus YNL067W, strain RPL9B, stronger effect = lower value 0.234 | S. cerevisiae deletion strains, locus YNL128W, strain TEP1, stronger effect = lower value 0.272 | S. cerevisiae deletion strains, locus YNL153C, strain GIM3, stronger effect = lower value 0.439 | S. cerevisiae deletion strains, locus YNL183C, strain NPR1, stronger effect = lower value 0.228 | S. cerevisiae deletion strains, locus YNL233W, strain BNI4, stronger effect = lower value 0.242 | S. cerevisiae deletion strains, locus YNL250W, strain rad50, stronger effect = lower value 0.789 | S. cerevisiae deletion strains, locus YNL271C, strain bni1, stronger effect = lower value 0.623 | S. cerevisiae deletion strains, locus YNL298W, strain CLA4, stronger effect = lower value 0.459 | S. cerevisiae deletion strains, locus YNL307C, strain MCK1, stronger effect = lower value 0.114 | S. cerevisiae deletion strains, locus YNL322C, strain KRE1, stronger effect = lower value 0.337 | S. cerevisiae deletion strains, locus YNR052C, strain pop2, stronger effect = lower value 0.656 | S. cerevisiae deletion strains, locus YOL006C, strain TOP1, stronger effect = lower value 0.29 | S. cerevisiae deletion strains, locus YOL147C, strain pex11, stronger effect = lower value 0.362 | S. cerevisiae deletion strains, locus YOR061W, strain CKA2, stronger effect = lower value 0.432 | S. cerevisiae deletion strains, locus YOR069W, strain VPS5, stronger effect = lower value 0.501 | S. cerevisiae deletion strains, locus YOR136W, strain idh2, stronger effect = lower value 0.304 | S. cerevisiae deletion strains, locus YOR144C, strain elg1, stronger effect = lower value 0.652 | S. cerevisiae deletion strains, locus YOR184W, strain ser1, stronger effect = lower value 0.111 | S. cerevisiae deletion strains, locus YOR231W, strain MKK1, stronger effect = lower value 0.288 | S. cerevisiae deletion strains, locus YOR316C, strain cot1, stronger effect = lower value 0.636 | S. cerevisiae deletion strains, locus YPL055C, strain LGE1, stronger effect = lower value 0.176 | S. cerevisiae deletion strains, locus YPL241C, strain CIN2, stronger effect = lower value 0.289 | S. cerevisiae deletion strains, locus YPL256C, strain CLN2, stronger effect = lower value 0.345 | S. cerevisiae deletion strains, locus YPR119W, strain clb2, stronger effect = lower value 0.308 | S. cerevisiae deletion strains, locus YPR163C, strain tif3, stronger effect = lower value 0.207 | S. cerevisiae deletion strains, locus YPR167C, strain met16, stronger effect = lower value 0.44 | S. cerevisiae deletion strains, strain wtn01, stronger effect = lower value 0.226 | S. cerevisiae strains, strain wild type, stronger effect = lower value 0.244
inactive: S. cerevisiae deletion strains, locus YBR021W, strain FUR4, stronger effect = lower value 0.988 | S. cerevisiae deletion strains, locus YKL068W, stronger effect = lower value 0.964 | S. cerevisiae deletion strains, locus YOL012C, strain htz1 0.231 | S. cerevisiae deletion strains, locus YPR141C, strain kar3, stronger effect = lower value 0.935
